# PubChem BioAssay
# Assay: small-molecule binders of probe aLefty1, primary screen, biochemical, small-molecule microarray, 635/667 nm fluorescence (AID 1153);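 also: score merges spot fluorescence with signal-to-noise ratio from the scanned slide images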
# Settings: higher = more signal
row,Structure (SMILES),composite z-score
1,CCCCC(=C=CC[C@@H](O)c1cccc(OCCO)c1)CCO,-0.142
2,C=CCOC(=O)[C@@H]1[C@H]2C(=O)O[C@H](c3ccccc3)[C@H](c3ccccc3)N2[C@H](c2ccc(OCCOC(=O)[C@H]3C[C@H]4C(=O)NCC(=O)N4[C@H]3c3ccc(O)cc3)cc2)[C@@]12C(=O)Nc1ccc(I)cc12,-0.154
3,CN1C=C(C(=O)OCCS(C)(=O)=O)C(C(=O)OCCS(C)(=O)=O)=CC(CCCO)=CC1c1ccc(CN2CCCC2)cc1 (centres undefined),0.546
4,COCCOC(=O)N1C(=O)[C@@]2(c3cc(C#CC4(O)CCCCCC4)ccc31)[C@H](C(=O)N1CCc3cc(OC)c(OC)cc3C1)[C@H]1C(=O)O[C@H](c3ccccc3)[C@H](c3ccccc3)N1[C@@H]2c1ccc(O)cc1,0.176
5,O=C1O[C@@H](c2ccccc2)[C@@H](c2ccccc2)N2[C@@H](c3ccc(OCCO)cc3)[C@]3(C(=O)Nc4ccc(C#CCCO)cc43)[C@@H](C(=O)Nc3nc4ccccc4s3)[C@H]12,0.573
6,COCCCNC(=O)[C@@H]1c2ccccc2C(=O)N(C2CCCCC2)[C@H]1c1ccc(CO)cc1,0.0839
7,C=CC[C@]1(C(=O)NCc2ccccc2)COC(c2ccc(OCCCO)cc2)=N1,0.743
8,CN(C)CCCNC(=O)[C@@]1(Cc2ccccc2I)c2ccccc2C(=O)N(Cc2ccccc2)[C@H]1c1ccc(CO)cc1,-0.729
9,COc1cccc(OC)c1C(=O)O[C@H]1[C@@H]2OC(=O)[C@H](Cc3cccc(Br)c3)C/C=C/C[C@@H](Cc3cccc(Br)c3)C(=O)O[C@H]2[C@@H](OC)O[C@@H]1CO,-0.0559
10,[N-]=[N+]=NCc1ccccc1C[C@]1(C(=O)NCc2ccccc2)N=C(c2ccc(OCCCO)cc2)O[C@H]1c1ccccc1CN=[N+]=[N-],1.09
11,COCCOC(=O)N1C(=O)[C@@]2(c3cc(C#Cc4ccc(OC)cc4)ccc31)[C@H](c1ccc(OCCO)cc1)N1[C@H](c3ccccc3)[C@H](c3ccccc3)OC(=O)[C@H]1[C@@H]2C(=O)N1CCCCCCC1,2.74
12,Cc1ccc(S[C@]2(C(=O)NC3CC3)CC(=O)N(Cc3cc(C(F)(F)F)cc(C(F)(F)F)c3)[C@@H]2c2ccc(CO)cc2I)cc1,-0.625
13,CC1(C)OC[C@@]23C=C(Br)[C@@H](C[C@H]12)[C@@]1(CO1)C3=O,0.0557
14,CCOC(=O)C1=CC[C@@H](c2ccccc2)N(S(=O)(=O)c2ccc(C)cc2)[C@H]1C#N,-0.081
15,COc1ccccc1CN1C(=O)c2ccccc2[C@](Cc2ccccc2I)(C(=O)NCCCN(C)C)[C@@H]1c1ccc(CO)cc1,-0.275
16,CCCC=C(CCC)[C@@H](NC(=O)c1ccco1)c1ccc(C(=O)OC)cc1,0.48
17,CC(C)(C)OC(=O)CC[C@]1(C(N)=O)N=C(c2ccc(OCCCO)cc2)O[C@H]1c1ccccc1CN=[N+]=[N-],0.5
18,COc1ccc(NN2C(C(O)c3cc(C(F)(F)F)cc(C(F)(F)F)c3)C=CC3C(=O)N(C4CCCCC4)C(=O)C32)cc1 (centres undefined),1.41
19,COc1ccc(CCNC(=O)[C@@]2(C)c3ccccc3C(=O)N(Cc3cc(C(F)(F)F)cc(C(F)(F)F)c3)[C@H]2c2ccc(CO)cc2)cc1,-0.216
20,CC(C)C(=C=CC[C@@H](O)c1ccc(OCCO)cc1)CCO,-0.0054
21,C=CCC(OC(C)=O)[C@@H]1[C@@H](N(Cc2cc3ccccc3o2)C(=O)c2ccc(-c3ccccc3)cc2)c2cc(OCCCO)ccc2N1C(=O)c1ccc2ccccc2n1 (some centres undefined),-0.0534
22,CC(C)c1ccc(NN2C(C(O)C(C)C)C=CC3C(=O)N(c4ccccc4)C(=O)C32)cc1 (centres undefined),0.996
23,CCCC[C@H]1OB(O)C[C@H]2C1=C(COC)C[C@H]1C(=O)C=CC(=O)[C@H]12,-0.188
24,COc1ccc([Si](C)(C)[C@H]2[C@H](CCn3cc([C@H](O)c4ccccc4)nn3)O[C@@]3(C(=O)N(c4ccccc4)c4ccccc43)[C@@H]2C)cc1,0.0004
25,N#Cc1ccc(C(O)C2C=CC3C(=O)NC(=O)C3N2Nc2ccccn2)cc1 (centres undefined),0.0341
26,O=C1C2C=CC(C(O)c3cccs3)N(Nc3ccccc3)C2C(=O)N1c1ccccc1 (centres undefined),0.328
27,CC(C)=CCN(C(=O)C#Cc1ccccc1)[C@H](CO)c1ccccc1,-0.0876
28,CCCC[C@@H]1C[C@H]1[C@@H](NC(=O)Cc1ccccc1)c1ccc(Cl)cc1,0.509
29,O=C1C2C=CC(C(O)c3ccc([N+](=O)[O-])cc3)N(Nc3ccccc3)C2C(=O)N1c1ccccc1 (centres undefined),0.124
